{"source": "PubChem BioAssay (NCATS)", "note": "Records with an inconclusive call do not appear. Calls of active or inactive are those of the source. Calls follow the shape of the dose curve; as a rule, active = well fitted inhibition curve with a large enough effect; inconclusive = small, poorly fitted or top-dose-only effect; inactive = flat fitted curve, though single readings scatter. % is scaled to controls: 0 for no effect and ±100 for the full control effect."}
{"target": "Calcium and integrin-binding protein 1 (Homo sapiens) (UniProt Q99828)", "sequence (Q99828 whole entry, looked up)": "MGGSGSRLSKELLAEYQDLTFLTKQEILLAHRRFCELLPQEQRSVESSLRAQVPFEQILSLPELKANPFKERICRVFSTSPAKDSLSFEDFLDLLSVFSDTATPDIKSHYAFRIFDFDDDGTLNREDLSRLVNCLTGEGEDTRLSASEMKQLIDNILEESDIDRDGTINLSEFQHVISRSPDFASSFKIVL", "assay": "Primary qHTS for Identification of Calcium Integrin Binding Protein 1 (CIB1) Competitor (AID 1508620);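 also: GST tagged CIB1 binding a fluorescein labelled alphaIIb integrin peptide tracer; top concentration of the series differs between compounds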", "details": "CIB1-GST / FITC-alphaIIb peptide fluorescence polarization; series mostly up to 114 µM; activity change, negative = inhibition: at the top concentration", "in_short": "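CIB1-GST (1 uM final) and compound incubated 15 min at room temperature before adding FITC-alphaIIb peptide tracer (100 nM final). Competition for binding read by fluorescence polarization (ex 480, em 540) after another 15 min at room temperature.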"}
{"smiles": "CCCN1CCO[C@H]2c3cc(O)ccc3OC[C@@H]21", "activity change, negative = inhibition": "5.26% (inactive)"}
{"smiles": "CCCCCOc1cc2c(cc1-c1cc(/C=C/C(=O)O)ccc1O)C(C)(C)CCC2(C)C", "activity change, negative = inhibition": "-7.52% (inactive)"}
{"smiles": "CCN1C[C@]2(COC(=O)c3ccccc3N3C(=O)C[C@H](C)C3=O)CC[C@H](OC)[C@@]34[C@@H]5C[C@H]6[C@H](OC)[C@@H]5[C@](O)(C[C@@H]6OC)[C@](O)([C@@H](OC)[C@H]23)[C@@H]14", "activity change, negative = inhibition": "4.61% (inactive)"}
{"smiles": "COc1cc(C(=O)O[C@H]2[C@@H]3C=CO[C@@H](O[C@@H]4O[C@H](CO)[C@@H](O)[C@H](O)[C@H]4O)[C@@H]3[C@@]3(CO)O[C@@H]23)ccc1O", "activity change, negative = inhibition": "4.03% [at 57.7 µM] (inactive)"}
{"smiles": "CC(CCc1ccc(O)cc1)O[C@@H]1O[C@H](CO[C@H]2OC[C@](O)(CO)[C@H]2O)[C@@H](O)[C@H](O)[C@H]1O", "note": "(some centres not stated)", "activity change, negative = inhibition": "1.44% [at 57.7 µM] (inactive)"}
{"smiles": "CC1=CC2/C=C(\\C)CCC(O)C3OC(C)(C)OC3CC(=O)OC23C(=O)NC(CC(C)C)C3C1C", "note": "(configuration not stated)", "activity change, negative = inhibition": "0.396% [at 57.7 µM] (inactive)"}
{"smiles": "CCN1C[C@]2(COC)[C@H](O)C[C@H](OC)[C@]34[C@@H]5C[C@]6(O)[C@H](OC(=O)c7ccccc7)[C@@H]5[C@@](O)([C@H]([C@H](OC)[C@H]23)[C@@H]14)[C@@H](O)[C@@H]6OC", "activity change, negative = inhibition": "-2.87% [at 57.7 µM] (inactive)"}
{"smiles": "CN[C@H]1[C@H](O)[C@H](O[C@@H]2[C@@H](O)[C@H](O[C@H]3O[C@H]([C@H](C)O)[C@@H](O)[C@H](O)[C@H]3N)[C@@H](N)C[C@H]2N)OC[C@@]1(C)O", "activity change, negative = inhibition": "-8.25% (inactive)"}
{"smiles": "Cc1c(Cl)cccc1S(=O)(=O)Nc1nc(CC(=O)N2CCN(C)CC2)cs1", "activity change, negative = inhibition": "-4.38% (inactive)"}
{"smiles": "Clc1ccc(N2C[C@H]3CC[C@@H](C2)N3)nn1", "activity change, negative = inhibition": "2.83% (inactive)"}
{"smiles": "CC1=C2C(=O)C3[C@@H](CC=C4C[C@@H](O)CC[C@@]43C)[C@@H]2CC[C@]12O[C@@H]1C[C@H](C)CN[C@H]1[C@H]2C", "note": "(some centres not stated)", "activity change, negative = inhibition": "1.69% [at 57.7 µM] (inactive)"}
{"smiles": "CCc1[nH]c2ccc(OC)cc2c1CCN(C)C", "activity change, negative = inhibition": "-9.89% (inactive)"}
{"smiles": "Cc1cc(C(=O)CN2CCCC2)c(C)n1-c1ccc(F)cc1", "Potency": "inactive"}
{"smiles": "C/C=C(\\C)C(=O)OC1C(C)OC(OC2C(C)OC(OC3CCC4(C)C(=CCC5C4CCC4(C)C(C(C)OC6OC(COC7OC(CO)C(O)C(O)C7O)C(O)C(O)C6O)CCC54O)C3)CC2OC)C(O)C1OC", "note": "(configuration not stated)", "activity change, negative = inhibition": "0.302% [at 30.2 µM] (inactive)"}
{"smiles": "COC(=O)C1(C)CCC(O)C2(C)c3c(O)cc(C(C)C)cc3C(O)C(OC(C)=O)C12", "note": "(configuration not stated)", "activity change, negative = inhibition": "0.415% [at 57.7 µM] (inactive)"}
{"smiles": "COC1C(O)C(C)OC(OC2C(CO)O[C@@H](O[C@@H]3CC4CCC5C(CC[C@]6(C)[C@@H](C7=CC(=O)OC7)CC[C@]56O)[C@@]4(C)[C@H](O)C3)C(O)C2O)C1O", "note": "(some centres not stated)", "activity change, negative = inhibition": "0.925% [at 30.2 µM] (inactive)"}
{"smiles": "CC[C@H]1CN2CC[C@H]1C[C@H]2[C@H](O)c1ccnc2ccc(OC)cc12", "activity change, negative = inhibition": "1.02% [at 57.7 µM] (inactive)"}
{"smiles": "CC(=O)OC1CC(O)C(C)(C)C2CC(OC(C)=O)C3(C)C(CCC4(C)C(c5ccoc5)C(=O)C5OC543)C12C", "note": "(configuration not stated)", "activity change, negative = inhibition": "2.69% [at 57.7 µM] (inactive)"}
{"smiles": "COC(=O)C1(C)CCC(O)C2(C)c3cc(O)c(C(C)C)cc3C(O)C(OC(C)=O)C12", "note": "(configuration not stated)", "activity change, negative = inhibition": "-1.14% [at 57.7 µM] (inactive)"}
{"smiles": "COC(=O)C1(C)CCC(=O)C2(C)c3c(O)cc(C(C)C)cc3C(O)C(OC(C)=O)C12", "note": "(configuration not stated)", "activity change, negative = inhibition": "0.545% [at 57.7 µM] (inactive)"}
{"smiles": "COC1=CC(=O)O[C@@H](/C=C/c2ccccc2)C1", "activity change, negative = inhibition": "3.95% (inactive)"}
{"smiles": "Cn1ncnc1COc1nn2c(-c3c(F)cccc3F)nnc2cc1C1CCC1", "activity change, negative = inhibition": "0.97% (inactive)"}
{"smiles": "O=C(N1CCOCC1)N1CCN(c2ccc(Cl)cc2)CC1", "activity change, negative = inhibition": "2.53% (inactive)"}
{"smiles": "COC1CC(O[C@H]2CC[C@]3(C=O)C4CC[C@]5(C)[C@@H](C6=CC(=O)OC6)CC[C@]5(O)[C@@H]4CC[C@]3(O)C2)OC(C)C1O[C@@H]1O[C@H](CO)[C@@H](O)[C@H](O)[C@H]1O", "note": "(some centres not stated)", "activity change, negative = inhibition": "2.56% [at 30.2 µM] (inactive)"}
{"smiles": "C=CC(C)(C)c1[nH]c2cccc3c2c1C[C@@H]1[C@@H]3[C@@H](OC(C)=O)[C@H](C)CN1C", "activity change, negative = inhibition": "-1.33% [at 57.7 µM] (inactive)"}
{"smiles": "COC(=O)N1CCN(C(=O)Cc2ccc(Cl)c(Cl)c2)[C@@H](CN2CCCC2)C1", "activity change, negative = inhibition": "-2.26% (inactive)"}
{"smiles": "Cc1cn(C[C@H](N)C(=O)O)c(=O)n(Cc2cc(-c3ccccc3)sc2C(=O)O)c1=O", "activity change, negative = inhibition": "-2% (inactive)"}
{"smiles": "CN1C(=O)N(c2ccc(C#N)c(C(F)(F)F)c2)C(=O)[C@]1(CO)c1ccccc1", "activity change, negative = inhibition": "0.866% (inactive)"}
{"smiles": "C[C@]12CC[C@@H](O)C[C@H]1CC[C@@H]1[C@@H]2CC[C@]2(C)C(=O)CC[C@@H]12", "activity change, negative = inhibition": "0.237% (inactive)"}
{"smiles": "COC1CC(OC2CCC3(C)C(CCC4C3CCC3(C)C(C5=CC(=O)OC5)C(OC(C)=O)CC43O)C2)OC(C)C1OC1OC(CO)C(O)C(O)C1O", "note": "(configuration not stated)", "activity change, negative = inhibition": "-2.33% [at 30.2 µM] (inactive)"}
{"smiles": "COc1cc(CCNCc2ccccc2O)c(OC)cc1C#N", "activity change, negative = inhibition": "2.02% (inactive)"}
{"smiles": "CC(C)=C1CC[C@]23CO[C@H](C2)[C@@](O)(C(=O)O)CCC13", "note": "(some centres not stated)", "activity change, negative = inhibition": "-0.151% (inactive)"}
{"smiles": "CC(C)(O)[C@H]1O[C@H]2CC[C@@]3(C)[C@@](O)(CC[C@H]4Cc5c([nH]c6ccccc56)[C@@]43C)C2=CC1=O", "activity change, negative = inhibition": "-1.57% [at 57.7 µM] (inactive)"}
{"smiles": "CCc1c(C(=O)C(N)=O)c2c(OCC(=O)OC)cccc2n1Cc1ccccc1", "activity change, negative = inhibition": "6.74% (inactive)"}
{"smiles": "CN(C(=O)Cc1ccccc1)C(CN1CCCC1)c1ccccc1", "note": "(configuration not stated)", "activity change, negative = inhibition": "3.68% (inactive)"}
{"smiles": "C1=C2CCCN[C@H]2[C@@H]2C[C@H]1[C@H]1CCCCN1C2", "activity change, negative = inhibition": "-1.69% (inactive)"}
{"smiles": "CC12CCC3C(CCC4(O)CC(O)CCC34C=O)C1(O)CCC2C1=CC(=O)OC1", "note": "(configuration not stated)", "activity change, negative = inhibition": "-6.23% (inactive)"}
